The text below walks through data of the supplement of paper PMC11865577.

Experiment in all cases: normalised indicator fluorescence (fraction of RNA + indicator signal without compound); higher = less displacement of indicator (weaker competition)
Conditions in all cases: compound concentration: 5 uM, 30 min

In one experiment the test system is hsa-mir-191 loop. The method, boiled down:
(§1)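 Displacement screen in 96-well plates: TO-PRO-1 or TO-PRO-3 indicator with RNA in 20 mM phosphate pH 7.0, 20 mM NaCl, 80 mM KCl. Each compound was added as 0.25 μL of 1 mM DMSO stock (about 5 uM final), and fluorescence was read after 30 min on an Infinite 200 PRO (excitation 485 or 620 nm). Values are indicator fluorescence after subtracting the buffer-plus-indicator blank, divided by the no-compound RNA-plus-indicator signal. Each is the mean of two independent experiments.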

The next experiment deals with hsa-mir-21 loop. The method, boiled down:
as §1

For the next experiment, the system named is hsa-mir-221 loop. Put shortly: as §1
A further experiment relates to hsa-mir-374a loop. The method, boiled down: as §1
For a further experiment, the system named is hsa-mir-6850 loop. The method, boiled down: as §1
Setting [1] is: indicator: TO-PRO-1 0.1 uM, RNA concentration: 0.1 uM.
[2] abbreviates: indicator: TO-PRO-3 0.5 uM, RNA concentration: 0.5 uM.

Where a name gives a salt, the structure may show the parent alone.

Consider `O=C(NC(Cc1cc(=O)[nH]c2ccccc12)C(=O)O)c1ccc(Cl)cc1` (centres undefined) [Rebamipide], for which the normalised indicator fluorescence in the experiment with hsa-mir-191 loop (setting [1]) worked out at 1.07; with hsa-mir-191 loop (setting [2]), 1.14; in the experiment with hsa-mir-21 loop (setting [1]) it was 0.99; with hsa-mir-21 loop (setting [2]) it was 1.03; with hsa-mir-221 loop (setting [1]), 1.08; in the experiment on hsa-mir-221 loop (setting [2]), 1.04. The normalised indicator fluorescence in the experiment on hsa-mir-374a loop (setting [1]) was found to be 1.1; with hsa-mir-374a loop (setting [2]), 1.13; with hsa-mir-6850 loop (setting [1]), 1.19; in the experiment on hsa-mir-6850 loop (setting [2]), 1.03.
On to `C[C@@H]1O[C@@H](O[C@H]2[C@H](Oc3cc(O)c4c(c3)O[C@H](c3ccc(O)cc3)CC4=O)O[C@H](CO)[C@@H](O)[C@@H]2O)[C@H](O)[C@H](O)[C@H]1O` [Naringin], for which the normalised indicator fluorescence in the experiment on hsa-mir-191 loop (setting [1]) amounted to 0.96; in the experiment with hsa-mir-191 loop (setting [2]), 1.09; with hsa-mir-21 loop (setting [1]), 0.933; in the experiment on hsa-mir-21 loop (setting [2]) it was 1.08; with hsa-mir-221 loop (setting [1]) it was 1.06; in the experiment with hsa-mir-221 loop (setting [2]), 1.04. The normalised indicator fluorescence in the experiment with hsa-mir-374a loop (setting [1]) came to 1.14; in the experiment on hsa-mir-374a loop (setting [2]), 1.21; in the experiment on hsa-mir-6850 loop (setting [1]) it was 0.897; in the experiment with hsa-mir-6850 loop (setting [2]) it was 1.09.
On to `COC1=C(OC)C(=O)C(CCCCCCCCCCO)=C(C)C1=O` [Idebenone], for which the normalised indicator fluorescence with hsa-mir-191 loop (setting [1]) came out at 1.04; in the experiment on hsa-mir-191 loop (setting [2]), 1.05; in the experiment with hsa-mir-21 loop (setting [1]), 0.937; in the experiment on hsa-mir-21 loop (setting [2]) it was 1.04; with hsa-mir-221 loop (setting [1]) it was 1.02; with hsa-mir-221 loop (setting [2]), 1.04. Further, the normalised indicator fluorescence amounted to 1.04 in the experiment on hsa-mir-374a loop (setting [1]), 1.03 in the experiment with hsa-mir-374a loop (setting [2]), 0.917 with hsa-mir-6850 loop (setting [1]) and 1.02 in the experiment on hsa-mir-6850 loop (setting [2]).
Regarding `C[C@H]1Oc2cc(cnc2N)-c2c(nn(C)c2C#N)CN(C)C(=O)c2ccc(F)cc21` [Lorlatinib], the normalised indicator fluorescence in the experiment with hsa-mir-191 loop (setting [1]) turned out to be 0.997; in the experiment on hsa-mir-191 loop (setting [2]), 1.03; with hsa-mir-21 loop (setting [1]), 1.05; with hsa-mir-21 loop (setting [2]) it was 1.03; in the experiment with hsa-mir-221 loop (setting [1]), 0.999; in the experiment with hsa-mir-221 loop (setting [2]) it was 1.02. The normalised indicator fluorescence in the experiment on hsa-mir-374a loop (setting [1]) worked out at 1.08; with hsa-mir-374a loop (setting [2]), 1.26; with hsa-mir-6850 loop (setting [1]), 1.14; with hsa-mir-6850 loop (setting [2]), 1.05.
In the case of `CN1CCN(c2ccc(C(=O)Nc3n[nH]c4ccc(Cc5cc(F)cc(F)c5)cc34)c(NC3CCOCC3)c2)CC1` [Entrectinib], the normalised indicator fluorescence with hsa-mir-191 loop (setting [1]) worked out at 1.11; in the experiment with hsa-mir-191 loop (setting [2]), 1.04; in the experiment with hsa-mir-21 loop (setting [1]), 1.04; in the experiment on hsa-mir-21 loop (setting [2]), 1.04; in the experiment on hsa-mir-221 loop (setting [1]), 1.04; with hsa-mir-221 loop (setting [2]), 1.18. Also, the normalised indicator fluorescence in the experiment on hsa-mir-374a loop (setting [1]) amounted to 1.09; in the experiment on hsa-mir-374a loop (setting [2]), 1.56; in the experiment with hsa-mir-6850 loop (setting [1]), 1.01; in the experiment with hsa-mir-6850 loop (setting [2]), 1.03.
Turning to `Oc1ccc(OC2CCCCO2)cc1` (centres undefined) [Deoxyarbutin], the normalised indicator fluorescence in the experiment with hsa-mir-191 loop (setting [1]) worked out at 1.11; in the experiment on hsa-mir-191 loop (setting [2]), 1.06; in the experiment with hsa-mir-21 loop (setting [1]), 1.03; in the experiment on hsa-mir-21 loop (setting [2]), 1.06; in the experiment with hsa-mir-221 loop (setting [1]) it was 1.03; with hsa-mir-221 loop (setting [2]), 1.1. The normalised indicator fluorescence with hsa-mir-374a loop (setting [1]) was 1.03; with hsa-mir-374a loop (setting [2]), 1.13; in the experiment on hsa-mir-6850 loop (setting [1]), 0.979; in the experiment on hsa-mir-6850 loop (setting [2]), 1.
In the case of `COc1nc(-c2ccc3c(c2)OCO3)n(-c2ccc(NC(=O)CSc3ccccc3)cc2)n1` [SecinH3], the normalised indicator fluorescence stood at 1.09 with hsa-mir-191 loop (setting [1]); 1.02 with hsa-mir-191 loop (setting [2]); 0.961 in the experiment on hsa-mir-21 loop (setting [1]); 1.2 with hsa-mir-21 loop (setting [2]); 1.02 with hsa-mir-221 loop (setting [1]); 1.1 with hsa-mir-221 loop (setting [2]). For the same compound, the normalised indicator fluorescence with hsa-mir-374a loop (setting [1]) turned out to be 1.01; in the experiment with hsa-mir-374a loop (setting [2]), 1.12; in the experiment on hsa-mir-6850 loop (setting [1]), 1; in the experiment on hsa-mir-6850 loop (setting [2]) it was 0.992.
Take `O=C(O)C(O)Cc1ccc(O)c(O)c1` (centres undefined) [Sodium Danshensu]: the normalised indicator fluorescence in the experiment on hsa-mir-191 loop (setting [1]) was 0.941; with hsa-mir-191 loop (setting [2]), 1.02; with hsa-mir-21 loop (setting [1]) it was 0.888; in the experiment with hsa-mir-21 loop (setting [2]) it was 1.05; in the experiment with hsa-mir-221 loop (setting [1]), 0.976; in the experiment with hsa-mir-221 loop (setting [2]) it was 1.05. Besides, the normalised indicator fluorescence in the experiment with hsa-mir-374a loop (setting [1]) turned out to be 1.07; with hsa-mir-374a loop (setting [2]), 0.994; with hsa-mir-6850 loop (setting [1]), 0.964; with hsa-mir-6850 loop (setting [2]) it was 1.08.
For `CC(=O)c1ccc(S(=O)(=O)NC(=O)NC2CCCCC2)cc1` [Acetohexamide], the normalised indicator fluorescence amounted to 0.972 in the experiment with hsa-mir-191 loop (setting [1]); 1.04 in the experiment on hsa-mir-191 loop (setting [2]); 0.846 in the experiment with hsa-mir-21 loop (setting [1]); 1.09 with hsa-mir-21 loop (setting [2]); 1.08 in the experiment with hsa-mir-221 loop (setting [1]); 1.05 with hsa-mir-221 loop (setting [2]). The normalised indicator fluorescence in the experiment with hsa-mir-374a loop (setting [1]) is 1.18; in the experiment with hsa-mir-374a loop (setting [2]), 1.21; in the experiment on hsa-mir-6850 loop (setting [1]), 0.908; in the experiment on hsa-mir-6850 loop (setting [2]), 1.08.
Regarding `CO[C@@H]1[C@H](N(C)C(=O)c2ccccc2)C[C@H]2O[C@]1(C)n1c3ccccc3c3c4c(c5c6ccccc6n2c5c31)C(=O)NC4` [Midostaurin], the normalised indicator fluorescence was 1.16 in the experiment with hsa-mir-191 loop (setting [1]); 1.04 in the experiment on hsa-mir-191 loop (setting [2]); 1.09 in the experiment on hsa-mir-21 loop (setting [1]); 1.06 with hsa-mir-21 loop (setting [2]); 1.18 in the experiment on hsa-mir-221 loop (setting [1]); 0.972 with hsa-mir-221 loop (setting [2]). The normalised indicator fluorescence amounted to 1.43 in the experiment on hsa-mir-374a loop (setting [2]), 1.02 in the experiment on hsa-mir-6850 loop (setting [1]) and 1.02 in the experiment on hsa-mir-6850 loop (setting [2]).
For `CN(C)CCCN1c2ccccc2CCc2ccc(Cl)cc21` [Clomipramine hydrochloride], the normalised indicator fluorescence in the experiment on hsa-mir-191 loop (setting [1]) came out at 1; in the experiment with hsa-mir-191 loop (setting [2]) it was 1.1; with hsa-mir-21 loop (setting [1]) it was 0.961; in the experiment on hsa-mir-21 loop (setting [2]), 0.987; with hsa-mir-221 loop (setting [1]) it was 1.07; in the experiment on hsa-mir-221 loop (setting [2]), 1.01. The normalised indicator fluorescence in the experiment on hsa-mir-374a loop (setting [1]) was found to be 1.14; with hsa-mir-374a loop (setting [2]), 1.02; in the experiment with hsa-mir-6850 loop (setting [1]) it was 0.864; with hsa-mir-6850 loop (setting [2]), 1.08.
On to `C[S+]([O-])c1ccc(-c2nc(-c3ccc(F)cc3)c(-c3ccncc3)[nH]2)cc1` (centres undefined), for which the normalised indicator fluorescence turned out to be 0.969 in the experiment with hsa-mir-191 loop (setting [1]); 1.02 in the experiment with hsa-mir-191 loop (setting [2]); 1.05 in the experiment with hsa-mir-21 loop (setting [1]); 1.02 with hsa-mir-21 loop (setting [2]); 1.01 with hsa-mir-221 loop (setting [1]); 1.05 with hsa-mir-221 loop (setting [2]). The normalised indicator fluorescence turned out to be 1.07 in the experiment on hsa-mir-374a loop (setting [1]), 1.04 with hsa-mir-374a loop (setting [2]), 1.08 in the experiment on hsa-mir-6850 loop (setting [1]) and 1.04 in the experiment on hsa-mir-6850 loop (setting [2]).
In the case of `O=[N+]([O-])c1ccc(-c2nc(-c3ccc(F)cc3)c(-c3ccncc3)[nH]2)cc1`, the normalised indicator fluorescence in the experiment on hsa-mir-191 loop (setting [1]) was 1.06; in the experiment on hsa-mir-191 loop (setting [2]), 1.03; with hsa-mir-21 loop (setting [1]), 0.973; in the experiment with hsa-mir-21 loop (setting [2]) it was 1.03; in the experiment with hsa-mir-221 loop (setting [1]) it was 1.16; with hsa-mir-221 loop (setting [2]), 1.03. For the same compound, the normalised indicator fluorescence worked out at 1.59 with hsa-mir-374a loop (setting [1]), 1.15 in the experiment on hsa-mir-374a loop (setting [2]), 0.975 with hsa-mir-6850 loop (setting [1]) and 1.03 with hsa-mir-6850 loop (setting [2]).
With `N=C(NCCCCCCNC(=N)NC(=N)Nc1ccc(Cl)cc1)NC(=N)Nc1ccc(Cl)cc1` [Chlorhexidine hydrochloride], the normalised indicator fluorescence in the experiment with hsa-mir-191 loop (setting [1]) came out at 1.01; with hsa-mir-191 loop (setting [2]), 0.962; in the experiment on hsa-mir-21 loop (setting [1]), 0.896; in the experiment on hsa-mir-21 loop (setting [2]), 1; in the experiment on hsa-mir-221 loop (setting [1]), 1.01; with hsa-mir-221 loop (setting [2]) it was 0.981. Moreover, the normalised indicator fluorescence is 1.06 with hsa-mir-374a loop (setting [1]), 1.05 in the experiment on hsa-mir-374a loop (setting [2]), 0.906 in the experiment with hsa-mir-6850 loop (setting [1]) and 1.04 in the experiment with hsa-mir-6850 loop (setting [2]).
Turning to `CC1(C)CC(=O)c2c(C(F)(F)F)nn(-c3ccc(C(N)=O)c(N[C@H]4CC[C@H](O)CC4)c3)c2C1`, the normalised indicator fluorescence in the experiment on hsa-mir-191 loop (setting [1]) turned out to be 1.03; in the experiment with hsa-mir-191 loop (setting [2]) it was 1.03; with hsa-mir-21 loop (setting [1]), 0.989; with hsa-mir-21 loop (setting [2]), 1.04; in the experiment with hsa-mir-221 loop (setting [1]), 0.978; in the experiment with hsa-mir-221 loop (setting [2]) it was 1.18. The normalised indicator fluorescence was 1.01 in the experiment with hsa-mir-374a loop (setting [1]), 1.13 in the experiment with hsa-mir-374a loop (setting [2]), 0.777 with hsa-mir-6850 loop (setting [1]) and 0.989 with hsa-mir-6850 loop (setting [2]).
